High-throughput results as filed in PubChem.
Shown are actives, neighbours in structure and some others; about 1.7% of the full set was active somewhere.
HEK293 tox: cytotoxic in the GLP-1 receptor inverse agonist counter-screen | HEK293 cAMP-luciferase reporter cells, luminescence, 24 h | Potency, µM (series often up to 38.3 µM), actives largely listed as inhibitors | 410,000 tested, 0.13% active | AID 624418;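 note: loss of luciferase light is scored as toxicity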
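1536-well qHTS counterscreen of the MLSMR; 200 cells/uL, 12 h pre-incubation, 23 nL cpd, 24 h at 37 deg C 5% CO2, luciferase detection reagent, 12 min RT, luminescence. Inhibition = undesired.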
GLP1R ag: activates the human GLP-1 receptor; AID 624172; Potency, µM (highest dose often 45.6 µM), most hits filed as activators; HEK293 GLP-1R CRE-luciferase, luminescence, 4-6 h; cells express a hypersensitive GLP-1R form; 380,000 tested, 0.007% active
GLP1R inv ag: GLP-1 receptor (human) inverse agonism | P43220 | HEK293 GLP-1R CRE-luciferase, luminescence, 24 h; GLP-1R form is constitutively active | Potency, µM (series often up to 38.3 µM), hits mostly inhibitors | 410,000 tested, 1.6% active | AID 624417; note: nearly all actives have a fitted effect of over 55% in size
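GLP-1R inverse agonism mode: basal reporter luminescence in engineered HEK293 cells measured after one day of compound exposure at 37 deg C, with a 12 min room-temperature detection step.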
RGS4 inh: blocks human RGS4-accelerated GTP hydrolysis | Transcreener GDP fluorescence polarization, RGS4-accelerated GTP hydrolysis | Potency, µM (top dose mostly 114 µM), actives largely listed as inhibitors | 390,000 tested, 0.039% active; note: nearly all actives have a fitted effect of over 75% in size
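MLSMR compounds (23 nl, pin-transferred) preincubated 10 min at room temperature with a 500nM (2x) first reagent, then RGS4 at 900nM (2x) plus Transcreener GDP mix added; fluorescence polarization (620/688 nm) read before and after 90 min at 30 °C.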
PTHR1 agonist: agonists of human PTHR1 parathyroid hormone receptor | Q03431 | HEK293 GP2 PTHR1 cells, GloSensor cAMP luminescence, 1 h | Potency, µM (doses to about 115 µM), most hits filed as activators | 410,000 tested, 0.075% active | AID 743266; note: nearly all actives have a fitted effect of over 55% in size
Target sequence (Q03431 whole entry, looked up): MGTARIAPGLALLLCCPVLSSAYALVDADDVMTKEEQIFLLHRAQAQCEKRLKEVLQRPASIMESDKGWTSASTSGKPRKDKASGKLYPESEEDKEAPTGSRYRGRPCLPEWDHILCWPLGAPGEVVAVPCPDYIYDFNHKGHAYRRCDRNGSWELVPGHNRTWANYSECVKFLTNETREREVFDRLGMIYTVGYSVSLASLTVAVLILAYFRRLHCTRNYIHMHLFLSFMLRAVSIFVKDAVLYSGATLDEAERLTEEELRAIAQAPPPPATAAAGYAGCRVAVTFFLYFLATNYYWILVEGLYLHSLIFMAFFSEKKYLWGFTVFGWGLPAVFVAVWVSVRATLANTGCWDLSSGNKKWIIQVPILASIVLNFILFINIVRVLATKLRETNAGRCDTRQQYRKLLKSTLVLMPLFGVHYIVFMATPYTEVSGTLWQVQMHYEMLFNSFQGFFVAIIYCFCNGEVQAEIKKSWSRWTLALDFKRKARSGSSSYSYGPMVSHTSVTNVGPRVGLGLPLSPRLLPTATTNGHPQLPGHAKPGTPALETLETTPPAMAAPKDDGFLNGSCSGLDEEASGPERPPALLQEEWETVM
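HEK-293-derived GP2 cells expressing PTHR1 and a GloSensor cAMP reporter, 3,000/well, plated overnight, given luciferin plus IBMX (each 0.5 mM as added) for 1 h at 37 °C, then compound for 1 h at 37 °C. Luminescence was read after 15 min at room temperature.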
Numbers stand for hits; - = inactive; ? = inconclusive; . = no result given. Calls come from the whole dose curve; as a rule, active = well fitted curve in the direction sought with a large enough effect; inconclusive = small, poorly fitted or top-dose-only effect, or another doubt; inactive = no such curve, though single readings can be large; an effect the other way counts as inactive or inconclusive.

SMILES | HEK293 tox | GLP1R ag | GLP1R inv ag | RGS4 inh | PTHR1 agonist
CCOC(=O)C1(CCOc2ccccc2)CCN(Cc2nccn2CC)CC1 | ? | - | 10µM | - | -
COc1ccc(CNC(=O)CCc2ccc(S(=O)(=O)N3CCCCCC3)cc2)cc1 | - | - | - | - | -
Cc1nn(Cc2c(F)c(F)c(F)c(F)c2F)c(C)c1NC(=O)c1ccc(COc2ccccc2Cl)cc1 | - | - | - | - | -
O=[N+]([O-])c1cc(Cl)ccc1Sc1cccc2cccnc12 | - | - | - | - | -
CC1Cn2c(C(=O)NCCc3ccc(Cl)cc3)cc3cccc(c32)S1 (stereo not given) | - | . | ? | - | -
CN(C(=O)COC(=O)Cc1ccc(Cl)cc1)C1CCCCC1 | - | - | - | - | -
Cc1cc([N+](=O)[O-])c2ccccc2c1NS(=O)(=O)c1ccccc1 | - | - | 10µM | - | -
CCCCCCCCN1[C@@H](CC(=O)OCC)c2ccc(C(F)(F)F)cc2S1(=O)=O | - | - | 10µM | - | -
CCC(C(=O)Nc1ccccc1F)n1nc(C)c2c(C)n(-c3ccccc3)nc2c1=O (stereo not given) | - | - | ? | - | -
CN(C)CCCN(C(=O)c1ccc(S(=O)(=O)N2CCCCCC2)cc1)c1nc2cc3c(cc2s1)OCO3 | - | - | 10µM | . | -
CN(C)CC/C=C1/c2cc(F)ccc2Sc2ccc(Cl)cc21 | ? | - | 10µM | - | -
CN1CCN(c2ccc(CNC[C@H]3O[C@@H](n4cnc5c(=O)[nH]c(N)nc54)[C@H](O)[C@@H]3O)c(F)c2)CC1 | - | - | - | . | -
CNc1sc(C(=O)c2ccc(F)cc2)c(N)c1-c1nc2ccccc2s1 | 11µM | - | - | - | -
COc1ccc(NC(=O)c2ccc(OC(=S)N(C)c3ccc(OC)cc3)cc2)cc1 | - | - | - | - | -
C(=N\Nc1nc2ccccc2[nH]1)/c1ccccn1 | 11.2µM | - | ? | - | -
CCC(=O)N1CCc2cc(S(=O)(=O)CCC(=O)N3CCN(c4cc(C)ccc4C)CC3)ccc21 | - | - | - | - | -
COc1cc(NC(=O)c2ccc(S(=O)(=O)N(C)c3ccccc3OC)cc2)cc(OC)c1 | - | - | 7.9µM | - | -
Cc1ccc(C(=O)NC(C(=O)OCc2cn3cc(Cl)ccc3n2)C(C)C)cc1 (stereo not given) | - | - | ? | - | -
COc1ccc(CCC(=O)NCCOc2ccc(C)cc2)cc1 | - | - | 1.8µM | - | -
COC(=O)c1ccc(Cn2nnc3c(=O)[nH]c(C4CCCN(S(=O)(=O)c5cccc(Cl)c5)C4)nc32)cc1 (stereo not given) | - | - | - | - | -
CCOc1cccc(/C=N/NC(=S)Nc2cc(S(=O)(=O)N3CCOCC3)ccc2N2CCOCC2)c1O | - | - | 5µM | - | -
O=C(NCc1ccc(F)cc1)C(Cc1ccccc1)n1cccc1 (stereo not given) | - | - | 11µM | - | -
CCN(CC)CC#CC(OC)(c1ccccc1)c1ccccc1 | - | - | 5.01µM | - | -
Cc1ccc(NC(=O)C2C(c3ccccc3)C2(Cl)Cl)c(C)c1 (stereo not given) | - | - | 11µM | - | -
CC(C)OCc1ccc(C(=O)N2CCN(CC(=O)N3CCCC3)CC2)cc1 | - | - | - | - | -
SMILES | HEK293 tox | GLP1R ag | GLP1R inv ag | RGS4 inh | PTHR1 agonist
CCOc1ccc(CN2CCN(Cc3ccc4c(c3)c3ccccc3n4CC)CC2)cc1 | - | . | 6.3µM | - | -
Cc1ccc(NC(=O)CN2C(=O)NC(C)(CC(C)C)C2=O)c(Br)c1 (stereo not given) | - | - | ? | - | -
CCOC(=O)N1CCC(NC(=O)c2ccc3c(c2)N(Cc2ccccc2)C(=O)c2ccccc2S3(=O)=O)CC1 | - | . | ? | - | -
COc1ccccc1NC(=O)c1cc2n(n1)C(C(F)(F)F)CC(c1ccc3c(c1)OCO3)N2 (stereo not given) | - | - | 2µM | - | -
CC[n+]1c(/C=C/c2c[nH]c3ccccc23)ccc2cc(C)ccc21 | ? | - | 10µM | - | -
Cc1nn(Cc2cccc(C(=O)NC34CC5CC(CC(C5)C3)C4)c2)c(C)c1Br | - | - | 2.8µM | - | -
O=C(CSc1ccccc1)N1CCc2c([nH]c3ccccc23)C1c1ccc(Cl)cc1 (stereo not given) | - | . | 5µM | - | -
CC1OC(CC(=O)O)CC2=C1C(=O)c1c(O)cccc1C2=O (stereo not given) | 0.89µM | - | ? | - | -
COc1ccc(C(=O)NCCC2=CCCCC2)cc1 | - | - | ? | - | -
